# Laboratory results from PubChem BioAssay (Tox21).
# Results filed as inconclusive are left out. A call without a number means that no potency is given here. The source made the active and inactive calls. Calls follow the shape of the dose curve; as a rule, active = well fitted cell-killing curve with a large enough effect in the repeat runs; inconclusive = weak or mixed curves, or effect the other way; inactive = flat fitted curve, though single readings scatter.
# What was measured:
# [1] = cAMP Responsive Elements (CRE) small molecule antagonists, cell-based qHTS assay: qHTS cell viability counter screen (AID 2060913); also: nearly all actives have a fitted effect of over 40% in size
# Summary of the method: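 CRE-bla HEK293T cells (2,000/well, 18 h) given compound plus NKH477 0.25 uM final for 3 h at 37C; viability counter-screen by CellTiter-Glo luminescence in same wells after 30 min.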
# [2] = cAMP Responsive Elements (CRE) small molecule agonists, cell-based qHTS assay: qHTS cell viability counter screen (AID 2060914); also: nearly all actives have a fitted effect of over 50% in size
# Summary of the method: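 Cytotoxicity was measured as ATP luminescence (CellTiter-Glo, 30 min at room temperature) in the same wells as the CRE-bla FRET read-out. HEK293T CRE-bla cells had 3 h compound exposure at 37C/5% CO2.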
# Potency is read from the fitted curve at half-maximal effect.
SMILES,Potency [1],Potency [2]
COC(=O)Nc1nc2ccccc2[nH]1,inactive,inactive
CCN(CC)CCc1c[nH]c2ccccc12,inactive,inactive
Clc1nc(Cl)nc(Nc2ccccc2Cl)n1,inactive,inactive
Nc1ccc(N=Nc2ccccc2)cc1,inactive,inactive
CCCCCCCCCCCCCCCCCCn1cc[n+](C)c1,27.1 µM (active),30.5 µM (active)
Clc1ccc(Cl)cc1,inactive,inactive
COP(=O)(OC)OC(Br)C(Cl)(Cl)Br (stereo unspecified),inactive,inactive
CNC(C)(C)Cc1ccccc1,inactive,inactive
CCCN1CCC[C@@H]2Cc3[nH]ncc3C[C@H]21,inactive,inactive
Cn1cc(C2=C(c3cn(C4CCN(Cc5ccccn5)CC4)c4ccccc34)C(=O)NC2=O)c2ccccc21,inactive,inactive
O=C(NC(=O)c1c(F)cccc1F)Nc1ccc(Cl)cc1,inactive,inactive
CCCCOC(=O)COC(=O)c1ccccc1C(=O)OCCCC,inactive,inactive
CCC(OC(C)=O)C(CC(C)NC)(c1ccccc1)c1ccccc1 (stereo unspecified),inactive,inactive
C=Cc1cccc(CCl)c1,inactive,inactive
COc1ccc2c(c1OC)C(=O)O[C@H]2[C@@H]1c2cc3c(cc2CCN1C)OCO3,inactive,inactive
CC(C)C1(C)N=C(c2nc3ccccc3cc2C(=O)O)NC1=O (stereo unspecified),inactive,inactive
C=CC(=O)OCCCCCC(C)C,inactive,inactive
CC(Cc1ccccc1)NCCn1cnc2c1c(=O)n(C)c(=O)n2C (stereo unspecified),inactive,inactive
O=c1ssc(Cl)c1Cl,inactive,inactive
CCCCCON=O,inactive,inactive
Nc1ccccc1Cl,inactive,inactive
O=C(Cl)c1ccc(Cl)cc1,inactive,inactive
C#CCOS(=O)OC1CCCCC1Oc1ccc(C(C)(C)C)cc1 (stereo unspecified),inactive,inactive
Nc1ccc(-c2ccc(N)c(Cl)c2)cc1Cl,inactive,inactive
CCCCCCCCCCCCCN1CC(C)OC(C)C1 (stereo unspecified),inactive,inactive
CCC(C)c1cc([N+](=O)[O-])cc([N+](=O)[O-])c1OC(=O)C=C(C)C (stereo unspecified),inactive,inactive
C[C@]12Cc3cn[nH]c3C[C@@H]1CC[C@@H]1[C@@H]2CC[C@@]2(C)[C@H]1CC[C@]2(C)O,inactive,inactive

SMILES,Potency [1],Potency [2]
CN(C)[C@@H]1C(=O)C(C(N)=O)=C(O)[C@@]2(O)C(=O)C3=C(O)c4c(O)ccc(Cl)c4[C@@](C)(O)[C@H]3C[C@@H]12,inactive,inactive
CON(C)C(=O)Nc1ccc(Br)cc1,inactive,inactive
O=C(O)COc1ccc(Cl)cc1Cl,inactive,inactive
OCCCl,inactive,inactive
Cc1coc2c1CCC(C)C2 (stereo unspecified),inactive,inactive
Nc1ccccc1,inactive,inactive
C=CC(=O)OCCN(C)C,inactive,inactive
O=C(O)C1(c2ccc3c(c2)OC[C@H](Cc2ccc(-c4ccccc4)cc2)[C@H]3O)CCCC1,inactive,inactive
Clc1ccc(C(c2ccc(Cl)cc2)C(Cl)Cl)cc1,inactive,62.1 µM (active)
CC(C)C(=O)Cl,inactive,inactive
CCN[C@H](C)Cc1cccc(C(F)(F)F)c1,inactive,inactive
Nc1ccccc1C(=O)Oc1ccc2ccccc2c1,inactive,inactive
CN(C)CCO,inactive,inactive
CC(C)c1ccc(O)cc1,inactive,inactive
CC1(C)[C@H](C(=O)O[C@H](C#N)c2cccc(Oc3ccccc3)c2)[C@@H]1/C=C(\Cl)C(F)(F)F,inactive,inactive
COc1cnc(OC)n2nc(NS(=O)(=O)c3c(OCC(F)F)cccc3C(F)(F)F)nc12,inactive,inactive
CCCN(CCCl)c1c([N+](=O)[O-])cc(C(F)(F)F)cc1[N+](=O)[O-],inactive,inactive
O=S(=O)(O)C(F)(F)C(F)(F)C(F)(F)C(F)(F)F,inactive,inactive
CCOC(=O)C1(c2ccccc2)CCN(CCc2ccc(N)cc2)CC1,inactive,inactive
O=[N+]([O-])O.O=[N+]([O-])O.[Cd],inactive,inactive
CCCCC(CC)C(=O)Cl (stereo unspecified),inactive,inactive
Cc1ccc(N)cc1,inactive,inactive
O=[N+]([O-])C(Br)Br,inactive,inactive
CCC(C)(C#N)N=NC(C)(C#N)CC (stereo unspecified),inactive,inactive
N[C@@H](Cc1ccc(Oc2cc(I)c(O)c(I)c2)c(I)c1)C(=O)O,inactive,inactive
Cc1ccccc1N,inactive,inactive
